PubChem BioAssay AID619 (University of Pittsburgh Molecular Library Screening Center, 2007)
In all, about 97,000 compounds went through this assay and about 520 (0.54%) were called active. The entries come from a sample that favours actives as a whole. A number with no mark means an inactive call.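 How the source made its calls: active means inhibition of 50% or more in the single-concentration screen; inactive means inhibition below 50%.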

These compounds were tested against Serine/threonine-protein kinase PLK1 (Homo sapiens) (UniProt P53350) (assay: Plk1 peptide phosphorylation blockers – biochemical, TR-FRET, primary screen (AID 619;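 further: 0% = DMSO max control and 100% = H-89 dihydrochloride min control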)). Conditions: recombinant PLK1 kinase, at 10 µM, active compounds read high.
Chain of Serine/threonine-protein kinase PLK1 (Homo sapiens) (P53350 whole entry, looked up): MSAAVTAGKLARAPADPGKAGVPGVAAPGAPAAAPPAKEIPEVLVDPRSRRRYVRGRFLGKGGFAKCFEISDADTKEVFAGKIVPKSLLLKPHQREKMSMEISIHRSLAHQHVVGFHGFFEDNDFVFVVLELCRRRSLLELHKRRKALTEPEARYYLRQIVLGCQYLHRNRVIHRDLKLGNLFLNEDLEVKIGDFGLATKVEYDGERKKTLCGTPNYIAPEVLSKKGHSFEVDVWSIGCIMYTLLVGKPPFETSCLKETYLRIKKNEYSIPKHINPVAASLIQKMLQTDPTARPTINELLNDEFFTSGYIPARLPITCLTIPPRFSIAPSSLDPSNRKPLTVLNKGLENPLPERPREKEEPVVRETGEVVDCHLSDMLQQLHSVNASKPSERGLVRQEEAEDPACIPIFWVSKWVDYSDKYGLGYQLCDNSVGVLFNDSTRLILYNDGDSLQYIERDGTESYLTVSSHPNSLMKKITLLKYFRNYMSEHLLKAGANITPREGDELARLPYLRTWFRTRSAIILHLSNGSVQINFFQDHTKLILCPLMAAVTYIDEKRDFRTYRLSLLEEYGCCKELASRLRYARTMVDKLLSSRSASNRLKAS
Work on `Cc1[nH]n(-c2ccc([N+](=O)[O-])cc2)c(=O)c1C=NCCN1CCN(C(=O)c2ccccc2F)CC1` yielded an inhibition of -16.1%.
`CCN1C(=O)C(CC(=O)Nc2cc(C)ccc2C)SC1=Nc1ccc(S(N)(=O)=O)cc1` (stereo unspecified) showed an inhibition of -2.89%.
`CN(C)/C=C/C(=O)c1ccccc1F` showed an inhibition of -7.63%.
`COC(=O)/C=C/C(=O)NCc1ccco1` gave an inhibition of -9.17%.
Work on `C=CCn1cnc2scc(-c3ccccc3)c2c1=O` yielded an inhibition of -17.6%.
For `Cc1onc(-c2ccccc2)c1C(=O)Nc1ccccc1C#N`, the inhibition was 66.8% (active).
`Cc1ccccc1CSCCNC(=O)c1ccc(N(C)S(=O)(=O)c2ccccc2)cc1` was tested, and the inhibition was 57.1% (active).
For `COc1ccc(C2=Nc3cc(C)ccc3OC2)cc1`, the inhibition was -6.91%.
In the case of `Cc1cccc(N2C(=O)SC(N(CC(=O)O)c3cccc(C)c3)C2=O)c1` (stereo unspecified), the inhibition is reported as 68.7% (active).
`CCCc1nc2scc(-c3ccc(C)cc3)c2c(=O)n1N` gave an inhibition of 5.26%.
`CCOC(=O)C1=C(C)NC2=C(C(=O)CC(C)(C)C2)C1c1ccsc1` (stereo unspecified) was tested, and the inhibition was -9.3%.
Work on `CCn1c(C)nc2c1C(=O)c1ccccc1C2=O` yielded an inhibition of -6.21%.
Work on `CCOc1[nH]n(-c2ccc(Cl)cc2)c(=O)c1C=Nc1ccc(O)cc1` yielded an inhibition of -12.9%.
In the case of `O=C(CCS(=O)(=O)c1ccccc1)Nc1nc2c(s1)CCCC2`, the inhibition is reported as 68.7% (active).
Compound `Cc1c(Cl)c([N+](=O)[O-])nn1Cc1ccc(C(=O)N/N=C\c2cc(Cl)ccc2O)o1` has an inhibition of -11.3%.
In the case of `CC(=O)c1cnn(-c2cc(Oc3ccc(F)cc3)ncn2)c1C`, the inhibition is reported as -5.47%.
For `COC(=O)CNS(=O)(=O)c1ccc(OC)cc1`, the inhibition was -2.7%.
With `Cc1nc2nc(C)c(CCC(=O)N3CCN(c4ccccc4)CC3)c(C)n2n1` the inhibition was 4.83%.
Work on `N#CCCN(CCC#N)c1nnc(-c2ccccc2)s1` yielded an inhibition of -13.8%.
In the case of `O=C(O)c1ccccc1NC(=S)NC(NC(=O)c1ccccc1[N+](=O)[O-])C(Cl)(Cl)Cl` (stereo unspecified), the inhibition is reported as -10.3%.
With `CSc1nc(C)nc2c1c(=O)n(C)c(=O)n2C` the inhibition was 68.3% (active).
For `Cc1nn(C)c(Oc2ccccc2)c1[N+](=O)[O-]`, the inhibition was -6.21%.
`COc1ccc(Nc2nc(Cl)nc(NCc3ccco3)n2)cc1` gave an inhibition of -10.4%.
In the case of `O=S(=O)(c1cnccc1N1CCN(/N=C/c2ccc(Br)cc2)CC1)N1CCCCC1`, the inhibition is reported as -2.5%.
`O=c1cc(C(F)(F)F)[nH]c(=O)n1C1CCCCC1` gave an inhibition of -12.1%.
In the case of `CCc1nnc(NC(=O)c2cccs2)s1`, the inhibition is reported as 60.3% (active).
For `Fc1ccc(N2N=C(c3cccs3)CC2c2ccco2)c(F)c1` (stereo unspecified), the inhibition was -0.33%.
`C/C(=N/NC(=O)c1ccc(NC(=O)c2ccc(F)cc2)cc1)c1ccccc1` was tested, and the inhibition was -9.91%.
With `COc1ccc(C(C#N)N2N=C(C)CC2(C)C)cc1` (stereo unspecified) the inhibition was -2.1%.
`CCCC(=O)n1nc(-c2ccccc2)nc1N` was tested, and the inhibition was -4.99%.
`O=C(CO/N=C/c1ccccc1O)NNC(=O)c1ccccc1Cl` was tested, and the inhibition was -11.5%.
Compound `Cc1cccc(N2C(=O)C3C(c4ccccc4)OC4(C(=O)c5ccccc5C4=O)C3C2=O)c1` (stereo unspecified) has an inhibition of -6.04%.
Work on `CCNC(=S)N1CCN(C(=O)c2ccco2)CC1` yielded an inhibition of -10.9%.
Compound `Cc1ccc(S(=O)(=O)N(C)CC(=O)NC2CCCC2)cc1` has an inhibition of -5.15%.
With `Cc1ccc(Nc2nc(C)cc(C)c2C(N)=O)cc1` the inhibition was -8.3%.
`CS(=O)(=O)n1nc(-c2ccccc2)nc1NCc1ccco1` showed an inhibition of -17.7%.
`CC1Cc2ccccc2N1C(=O)c1cc2sccc2n1Cc1ccccc1` (stereo unspecified) showed an inhibition of -10.7%.
Compound `Cc1cccc(S(=O)(=O)CC(=O)Nc2nc(-c3ccccc3)cs2)c1` has an inhibition of -1.62%.
`O=C(Cn1cncn1)N/N=C/c1c2ccccc2cc2ccccc12` was tested, and the inhibition was -1.05%.
Compound `Cc1ccc(S(=O)(=O)NCC(C)NS(C)(=O)=O)cc1` (stereo unspecified) has an inhibition of -7.03%.
Compound `C=CCn1c(SCC(=O)c2c(N)n(C)c(=O)n(C)c2=O)nc2sc(CC)cc2c1=O` has an inhibition of -9.06%.
For `O=C(c1cccc(F)c1)N1CCC(O)(c2cccnc2)CC1`, the inhibition was -11.3%.
For `CC1CN(c2cc(=O)n(Cc3ccc(F)cc3)c(=O)[nH]2)CC(C)O1` (stereo unspecified), the inhibition was 70.7% (active).
For `CCOC(=O)c1cc(C#N)c(N2CCCCC2)nc1-c1ccccc1`, the inhibition was -7.56%.
`Nc1ccc(-n2nncc2-c2ccco2)cc1` showed an inhibition of -4.39%.
`CC(C)=CC(=O)Nc1nnc(-c2ccc(F)cc2)s1` gave an inhibition of -17.5%.
Work on `Cc1cccc(C(=O)Nc2ccccc2-c2nnn(CC(=O)Nc3ccc4c(c3)OCCO4)n2)c1` yielded an inhibition of -19.8%.
`CCN(CC)C(=O)CSc1nnc(C2CCCCC2)o1` gave an inhibition of -6.95%.
For `O=C(Nc1cccc(F)c1)c1ccc(S(=O)(=O)N2CCCC2)cc1`, the inhibition was 72.1% (active).
Work on `CCN1CCN(C(=O)c2cc3cc4ccc(OC)cc4nc3s2)CC1` yielded an inhibition of -4.82%.
In the case of `COC(=O)C1=C(C)N=C2SC(C)C(=O)N2C1/C=C/c1ccccc1` (stereo unspecified), the inhibition is reported as -12.6%.
Work on `Cc1c(Nc2nc3ccccc3nc2NS(=O)(=O)c2cccs2)c(=O)n(-c2ccccc2)n1C` yielded an inhibition of -2.91%.
`Cc1ccoc1C(=O)Nc1cccc(Oc2ccccc2)c1` was tested, and the inhibition was 1.94%.
For `CCCc1nnc(NC(=O)c2cccs2)s1`, the inhibition was -6.49%.
`COc1ccc(CN(Cc2ccco2)S(=O)(=O)c2ccc(S(=O)(=O)N3CCCC3)cc2)cc1` gave an inhibition of -1.36%.
In the case of `CC(c1ccccc1)n1c(NCCCn2ccnc2)nc2c1c(=O)[nH]c(=O)n2C` (stereo unspecified), the inhibition is reported as -13.2%.
`Cc1ccc(CS(=O)(=O)CCC(=O)NC2CC2)cc1` gave an inhibition of -7.25%.
With `Cc1ccc(-c2nc(CS(=O)CC(=O)N3CCN(c4ncccn4)CC3)c(C)o2)cc1` (stereo unspecified) the inhibition was 68.5% (active).
`COc1ccc(C(=O)c2c(C)oc3cc([N+](=O)[O-])c(O)c([N+](=O)[O-])c23)cc1` showed an inhibition of -2.19%.
`O=C(CN1C(=O)c2ccccc2S1(=O)=O)N1CCc2ccccc21` was tested, and the inhibition was -11.2%.
For `Cc1cc(C)c(OCC(=O)N/N=C/c2ccco2)c(C)c1`, the inhibition was 6.14%.
Compound `CN(C(=O)CSc1nnc(N)s1)c1c(N)n(Cc2ccccc2)c(=O)[nH]c1=O` has an inhibition of -0.95%.
`COc1ccc(C(=O)Nc2ncc3c(n2)-c2ccccc2CC3)cc1` gave an inhibition of -1.84%.
`CN(Cc1ccccc1)C(=O)COc1ccccc1` was tested, and the inhibition was -6.87%.
Work on `COc1nc(-c2ccc(Cl)cc2)ccc1-c1noc(-c2cccs2)n1` yielded an inhibition of -90.7%.
With `CCOc1ccccc1C1CC(c2ccc(Cl)cc2)Nc2nc(N)nn21` (stereo unspecified) the inhibition was -12.7%.
`COc1ccc(C2Nc3ccccc3C(=O)N2Cc2ccccc2)cc1Cn1nnc2ccccc21` (stereo unspecified) showed an inhibition of -11.2%.
Compound `COCCCNC(=O)CN1CCN(Cc2ccccc2Cl)C1=O` has an inhibition of -2.49%.
`CC(C)(C)N1CC(c2nc3ccccc3n2Cc2ccc(F)cc2)CC1=O` (stereo unspecified) showed an inhibition of -8.27%.
In the case of `CC(=O)Nc1ccc(NC(=O)c2sc3nc4c(c(-c5ccc(C)cc5)c3c2N)CCC4)cc1`, the inhibition is reported as -27.3%.
`O=C(CSCc1ccc([N+](=O)[O-])cc1)Nc1cccc(C(=O)Nc2ccccc2C(=O)O)c1` was tested, and the inhibition was -6%.
`C=CCNc1nc(N)c(C(=C(C#N)C#N)c2ccccc2)s1` showed an inhibition of -9.14%.
Compound `Cn1c(=O)c2c(SCC(=O)N3CCOCC3)nc(C3CC3)nc2n(C)c1=O` has an inhibition of 36.6%.
With `CNC(=O)CN1C(=O)c2ccccc2S1(=O)=O` the inhibition was 58.4% (active).
`CCOC(=O)N1CCN(C(c2cccnc2)c2ccc3cccnc3c2O)CC1` (stereo unspecified) was tested, and the inhibition was 5.49%.
`COc1ccc(-c2nc(CS(=O)CC(=O)NCc3ccccn3)c(C)o2)cc1` (stereo unspecified) was tested, and the inhibition was -9.42%.
`O=C(Nc1ccc(S(=O)(=O)N2CCc3ccccc3C2)cc1)c1ccccc1` showed an inhibition of -9.1%.
Compound `CCOC(=O)C1=C(NC(=S)NC(=O)c2ccccc2)c2ccccc2CC1(C)C` has an inhibition of 5.6%.
With `COc1ccc(C(C(=O)NCc2ccccc2)N(Cc2cccs2)C(=O)c2cnccn2)cc1` (stereo unspecified) the inhibition was -8.73%.
`Cc1ccc(C(=O)NCCNS(=O)(=O)c2ccccc2)cc1` showed an inhibition of -5.51%.
For `CCCCNC(=O)CCn1c(=S)[nH]c2cc3c(cc2c1=O)OCO3`, the inhibition was -10.8%.
`CCC(C)(C)n1nnnc1CN1CCN(c2nc3ccc(C)cc3cc2C#N)CC1` showed an inhibition of -9.44%.
`CCOC(=O)Nc1ccc2c(c1)N(C(=O)CCN1CCN(CCO)CC1)c1ccccc1CC2` gave an inhibition of -25.9%.
`COc1ccc2ccccc2c1CNCc1ccccn1` showed an inhibition of -6.16%.
With `Cc1ccc(-n2c(=O)cc(N3CCN(Cc4ccccc4)CC3)[nH]c2=O)cc1` the inhibition was -1.26%.
Work on `O=C(CSc1ncnc2c1cnn2CCc1ccccc1)Nc1ccc(F)cc1` yielded an inhibition of -7.32%.
`Cc1ccccc1-n1c(C)cc(/C=N/NC(=O)c2ccc(CN3CCOCC3)cc2)c1C` gave an inhibition of -16%.
In the case of `CC1(C)Cc2c(sc3nc(SCC(=O)NCc4ccccc4)n(-c4ccccc4)c(=O)c23)CS1`, the inhibition is reported as -3.27%.
With `COc1ccc(C2CC(c3ccc(C)cc3)Nc3nc(N)nn32)cc1` (stereo unspecified) the inhibition was -3.47%.
`CCCOn1c(-n2nc(C)cc2C)nc2ccccc2c1=O` gave an inhibition of -12.7%.
Work on `COc1ccc(-c2cc(C3CCN(c4ncccc4[N+](=O)[O-])CC3)[nH]n2)cc1` yielded an inhibition of -0.7%.
`CCN1CCN(C(=O)C2(NC(=O)Nc3cccc(F)c3)CCCCC2)CC1` was tested, and the inhibition was -9.1%.
Compound `COc1cc(OC)cc(-c2cc3nc(C4CCN(C(=O)OC(C)(C)C)CC4)cc(=O)n3[nH]2)c1` has an inhibition of -8.81%.
Compound `CC1=CC(=O)C=CC1(C)C(Cl)(Cl)Cl` (stereo unspecified) has an inhibition of -6.25%.
For `CCOc1ccccc1C1CC(c2ccccc2)Nc2nc(N)nn21` (stereo unspecified), the inhibition was 64% (active).
With `CCC(=O)NCCc1nc2ccccc2n1CC` the inhibition was -12.5%.
